SMILES strings stand for the structures. Values joined by “and” are separate entries in the source; they are usually repeats but may differ in a detail not shown here. Equal values may be shown once.

Sequence of Ribosomal protein S6 kinase alpha-6 (Homo sapiens) (Q9UK32 whole entry): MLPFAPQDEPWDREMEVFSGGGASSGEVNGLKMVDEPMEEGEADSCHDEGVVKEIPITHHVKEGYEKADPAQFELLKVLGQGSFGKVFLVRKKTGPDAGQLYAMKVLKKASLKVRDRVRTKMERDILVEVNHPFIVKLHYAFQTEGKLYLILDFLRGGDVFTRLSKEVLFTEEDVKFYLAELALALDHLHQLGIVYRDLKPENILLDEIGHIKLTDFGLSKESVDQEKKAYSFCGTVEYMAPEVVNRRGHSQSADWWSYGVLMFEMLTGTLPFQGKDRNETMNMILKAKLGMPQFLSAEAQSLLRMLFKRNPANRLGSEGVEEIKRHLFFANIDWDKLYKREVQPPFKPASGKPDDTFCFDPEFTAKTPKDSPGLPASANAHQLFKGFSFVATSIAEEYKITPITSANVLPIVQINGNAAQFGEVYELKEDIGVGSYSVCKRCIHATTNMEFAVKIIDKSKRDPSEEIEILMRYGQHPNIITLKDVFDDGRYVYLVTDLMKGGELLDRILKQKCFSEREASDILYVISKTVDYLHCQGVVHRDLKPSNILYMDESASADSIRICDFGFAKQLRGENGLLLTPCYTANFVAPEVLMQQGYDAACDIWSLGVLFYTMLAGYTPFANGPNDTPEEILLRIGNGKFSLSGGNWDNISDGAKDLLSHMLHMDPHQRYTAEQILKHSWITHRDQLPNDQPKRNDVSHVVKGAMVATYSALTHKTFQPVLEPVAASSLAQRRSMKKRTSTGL

The target in the first experiment is Ribosomal protein S6 kinase alpha-2 (Homo sapiens) (UniProt Q15349). The following applies: at 1 µM.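 Further: value is the mean inhibition of RSK3 within GSK PKIS.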
Sequence of Ribosomal protein S6 kinase alpha-2 (Homo sapiens) (Q15349 whole entry): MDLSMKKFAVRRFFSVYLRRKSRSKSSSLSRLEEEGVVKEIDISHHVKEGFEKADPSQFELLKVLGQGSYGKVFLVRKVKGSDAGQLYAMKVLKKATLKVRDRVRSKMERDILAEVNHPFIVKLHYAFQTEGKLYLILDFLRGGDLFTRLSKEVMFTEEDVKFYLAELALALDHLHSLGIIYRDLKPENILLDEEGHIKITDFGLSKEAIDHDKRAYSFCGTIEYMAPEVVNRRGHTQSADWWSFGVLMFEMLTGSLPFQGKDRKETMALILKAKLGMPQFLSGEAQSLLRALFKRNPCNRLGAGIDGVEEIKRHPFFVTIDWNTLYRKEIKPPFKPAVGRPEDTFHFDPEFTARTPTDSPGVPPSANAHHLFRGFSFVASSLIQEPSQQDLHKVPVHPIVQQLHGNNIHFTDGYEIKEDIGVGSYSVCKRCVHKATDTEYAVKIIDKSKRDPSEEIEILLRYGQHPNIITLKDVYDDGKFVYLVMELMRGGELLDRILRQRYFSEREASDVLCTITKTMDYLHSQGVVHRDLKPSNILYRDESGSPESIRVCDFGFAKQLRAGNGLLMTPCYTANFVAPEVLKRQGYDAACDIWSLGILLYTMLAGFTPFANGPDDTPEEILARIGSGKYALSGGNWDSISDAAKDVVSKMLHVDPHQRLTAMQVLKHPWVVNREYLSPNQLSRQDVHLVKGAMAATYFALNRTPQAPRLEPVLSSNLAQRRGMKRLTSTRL
For the molecule `CC1(C)CC(n2cnc(-c3ccc(F)cc3)c2-c2ccnc(N)n2)CC(C)(C)N1`, the inhibition (in general, the change of the read-out against control, counted positive when it falls) came out at 1.53%.

As for `CNC(=O)c1ncccc1Nc1nc(Nc2cc3c(cc2OC)CCCN3C(=O)CN(C)C)nc2[nH]ccc12`, the inhibition amounted to 7.32%.

Consider `COc1cccc(-n2ncc3c(N/N=C/c4ccc(C(=O)NCCN(C)C)cc4)ncnc32)c1`, for which the inhibition is 8.18%.

In the case of `Cc1c2ccc(N(C)c3ccnc(Nc4cccc(S(N)(=O)=O)c4)n3)cc2nn1C`, the inhibition was 5.15%.

`OCCCNc1nccc(-c2c(-c3ccc(F)cc3)nn3cc(C(F)(F)F)ccc23)n1`: the inhibition worked out at 2.43%.

Turning to `COc1cccc(Nc2nccc(-c3cnn4ncccc34)n2)c1`, the inhibition is 2.4%.

With `O=C(O[C@H]1CN[C@H](C#Cc2cc3ncnc(Nc4ccc(OCc5cccc(F)c5)c(Cl)c4)c3s2)C1)N1CCOCC1`, the inhibition is 3.4%.

In the case of `NS(=O)(=O)c1ccc(N/N=C2\C(=O)Nc3ccc(C(=O)NCc4ccncc4)cc32)cc1`, the inhibition is 7.63%.

For the molecule `CS(=O)(=O)CCNCc1ccc(-c2ccc3ncnc(Nc4ccc(OCc5ccccc5)cc4)c3c2)o1`, the inhibition was 4.28%.

With `CCOc1ccc2c(-c3ccnc(Nc4cc(OC)cc(C(F)(F)F)c4)n3)cnn2n1`, the inhibition amounted to 0.33%.

`Nc1nonc1-c1nc2cnccc2n1C1CC1`: the inhibition is 90.9% and 91.2%.

As to `CCN1CCC(C(=O)Nc2n[nH]c3nnc(-c4cccc(F)c4F)cc23)CC1`, the inhibition was determined as 1.38%.

On to `CS(=O)(=O)CCNCc1ccc(-c2ccc3ncnc(Nc4ccc(OCc5cccc(C(F)(F)F)c5)cc4)c3c2)o1`, for which the inhibition came out at 2.69%.

As to `Nc1nccc(-c2c(-c3ccc(F)cc3)ncn2C2CCNCC2)n1`, the inhibition was 0.91% and 1.92%.

The next experiment addresses Ribosomal protein S6 kinase alpha-6 (Homo sapiens) (UniProt Q9UK32). The following applies: at 0.1 µM.
Consider `c1cnn2ncc(-c3ccnc(NCCCN4CCOCC4)n3)c2c1`, for which the inhibition is -0.14%.

For the molecule `FC(F)(F)CNc1nccc(-c2cnn3ncccc23)n1`, the inhibition was determined as 0.72%.

For the molecule `CCS(=O)(=O)c1ccc(OC)c(Nc2ncc(-c3cccc(F)c3)o2)c1`, the inhibition was 2.2%.

In the case of `COc1ccc(Nc2ncc(-c3ccccc3)o2)cc1OC`, the inhibition was found to be 0.4%.

With `Cc1nnc(-c2cccc(-c3ccc(C(=O)NCC4CC4)cc3)c2)o1`, the inhibition amounted to 2.12%.

Take `COc1cc(N2CCN(C(C)C)CC2)ccc1Nc1nc(Nc2cccc3ncccc23)c2cc[nH]c2n1`: the inhibition was determined as 0.58%.

For the molecule `Cn1c(-c2nonc2N)nc2cnccc21`, the inhibition stood at 2.49%.

On to `CC1=C(C(=O)Nc2ccc3[nH]nc(C)c3c2)C(c2ccc(C(F)(F)F)cc2)CC(=O)N1` (stereo unspecified), for which the inhibition amounted to 3.48%.

As for `CN1CCC(n2cnc(-c3ccc(F)cc3)c2-c2ccnc(NCCO)n2)CC1`, the inhibition was determined as 1.56%.

Take `COc1cc(Nc2ncc(-c3ccccc3)o2)cc(OC)c1`: the inhibition is 0.85%.

As for `CC1=C(C(=O)Nc2ccc3[nH]ncc3c2)C(c2ccc(F)cc2)N=C(c2ccc(C(F)(F)F)nc2)N1` (stereo unspecified), the inhibition was found to be 0.55%.

Consider `Cc1ccc(-c2cc3c(NC(=O)C4CC4)ncnc3o2)cc1`, for which the inhibition stood at 0.9%.

As for `O=C1Nc2ccccc2/C1=C1\CCc2cc(O)ccc21`, the inhibition is 7.24%.

As to `CN(C)CCNC(=O)Nc1ccc(N(C)c2ccnc(Nc3ccc(CS(C)(=O)=O)cc3)n2)cc1`, the inhibition was 1.56%.

For the molecule `CS(=O)(=O)CCNCc1ccoc1-c1ccc2ncnc(Nc3ccc(OCc4ccccc4)cc3)c2c1`, the inhibition was -0.31%.

As to `CS(=O)(=O)Nc1ccc(-c2ccc3c(NC(=O)C4CC4)n[nH]c3c2)cc1`, the inhibition was found to be 1.37%.

For `O=C(Nc1n[nH]c2nnc(-c3cccnc3)cc12)C1CC1`, the inhibition was 0.32%.

For `CC1(C)CC(n2cnc(-c3ccc(F)cc3)c2-c2ccnc(N)n2)CC(C)(C)N1`, the inhibition turned out to be 0.66%.

With `CNC(=O)c1ncccc1Nc1nc(Nc2cc3c(cc2OC)CCCN3C(=O)CN(C)C)nc2[nH]ccc12`, the inhibition amounted to 3.92%.

Take `COc1cccc(-n2ncc3c(N/N=C/c4ccc(C(=O)NCCN(C)C)cc4)ncnc32)c1`: the inhibition came out at 2.38%.

As for `Cc1c2ccc(N(C)c3ccnc(Nc4cccc(S(N)(=O)=O)c4)n3)cc2nn1C`, the inhibition came out at 2.42%.

As for `OCCCNc1nccc(-c2c(-c3ccc(F)cc3)nn3cc(C(F)(F)F)ccc23)n1`, the inhibition came to 0.24%.

Regarding `COc1cccc(Nc2nccc(-c3cnn4ncccc34)n2)c1`, the inhibition is -1.37%.

As to `O=C(O[C@H]1CN[C@H](C#Cc2cc3ncnc(Nc4ccc(OCc5cccc(F)c5)c(Cl)c4)c3s2)C1)N1CCOCC1`, the inhibition came out at 2.22%.

In the case of `NS(=O)(=O)c1ccc(N/N=C2\C(=O)Nc3ccc(C(=O)NCc4ccncc4)cc32)cc1`, the inhibition amounted to 3.7%.

Regarding `CS(=O)(=O)CCNCc1ccc(-c2ccc3ncnc(Nc4ccc(OCc5ccccc5)cc4)c3c2)o1`, the inhibition was 2.96%.

As for `CCOc1ccc2c(-c3ccnc(Nc4cc(OC)cc(C(F)(F)F)c4)n3)cnn2n1`, the inhibition came to 1.36%.

With `Nc1nonc1-c1nc2cnccc2n1C1CC1`, the inhibition is 10.3% and 11.7%.

On to `CCN1CCC(C(=O)Nc2n[nH]c3nnc(-c4cccc(F)c4F)cc23)CC1`, for which the inhibition came out at 0.8%.

With `CS(=O)(=O)CCNCc1ccc(-c2ccc3ncnc(Nc4ccc(OCc5cccc(C(F)(F)F)c5)cc4)c3c2)o1`, the inhibition was found to be 0.05%.

With `Nc1nccc(-c2c(-c3ccc(F)cc3)ncn2C2CCNCC2)n1`, the inhibition was -2.38% and 0.34%.

Another experiment shares this target. As to conditions: at 1 µM.
As to `c1cnn2ncc(-c3ccnc(NCCCN4CCOCC4)n3)c2c1`, the inhibition was determined as 0.49%.

Regarding `FC(F)(F)CNc1nccc(-c2cnn3ncccc23)n1`, the inhibition came to 0.2%.

`CCS(=O)(=O)c1ccc(OC)c(Nc2ncc(-c3cccc(F)c3)o2)c1`: the inhibition came out at 6.33%.

Regarding `COc1ccc(Nc2ncc(-c3ccccc3)o2)cc1OC`, the inhibition is 3.67%.

For the molecule `Cc1nnc(-c2cccc(-c3ccc(C(=O)NCC4CC4)cc3)c2)o1`, the inhibition came out at 2.8%.

`COc1cc(N2CCN(C(C)C)CC2)ccc1Nc1nc(Nc2cccc3ncccc23)c2cc[nH]c2n1`: the inhibition came out at 2.88%.

As to `Cn1c(-c2nonc2N)nc2cnccc21`, the inhibition was determined as 5.91%.

As for `CC1=C(C(=O)Nc2ccc3[nH]nc(C)c3c2)C(c2ccc(C(F)(F)F)cc2)CC(=O)N1` (stereo unspecified), the inhibition came to 18.9%.

On to `CN1CCC(n2cnc(-c3ccc(F)cc3)c2-c2ccnc(NCCO)n2)CC1`, for which the inhibition was determined as 1.96%.

For the molecule `COc1cc(Nc2ncc(-c3ccccc3)o2)cc(OC)c1`, the inhibition was determined as 2.83%.

On to `CC1=C(C(=O)Nc2ccc3[nH]ncc3c2)C(c2ccc(F)cc2)N=C(c2ccc(C(F)(F)F)nc2)N1` (stereo unspecified), for which the inhibition was 0.46%.

In the case of `Cc1ccc(-c2cc3c(NC(=O)C4CC4)ncnc3o2)cc1`, the inhibition was 2.4%.

Regarding `O=C1Nc2ccccc2/C1=C1\CCc2cc(O)ccc21`, the inhibition was 37.6%.

Take `CN(C)CCNC(=O)Nc1ccc(N(C)c2ccnc(Nc3ccc(CS(C)(=O)=O)cc3)n2)cc1`: the inhibition is 3.59%.

`CS(=O)(=O)CCNCc1ccoc1-c1ccc2ncnc(Nc3ccc(OCc4ccccc4)cc3)c2c1`: the inhibition was -0.72%.

For the molecule `CS(=O)(=O)Nc1ccc(-c2ccc3c(NC(=O)C4CC4)n[nH]c3c2)cc1`, the inhibition worked out at 3.46%.

For `O=C(Nc1n[nH]c2nnc(-c3cccnc3)cc12)C1CC1`, the inhibition is 0.26%.

In the case of `CC1(C)CC(n2cnc(-c3ccc(F)cc3)c2-c2ccnc(N)n2)CC(C)(C)N1`, the inhibition stood at 0.95%.

As to `CNC(=O)c1ncccc1Nc1nc(Nc2cc3c(cc2OC)CCCN3C(=O)CN(C)C)nc2[nH]ccc12`, the inhibition turned out to be 19.7%.

As for `COc1cccc(-n2ncc3c(N/N=C/c4ccc(C(=O)NCCN(C)C)cc4)ncnc32)c1`, the inhibition amounted to 6.67%.

Turning to `Cc1c2ccc(N(C)c3ccnc(Nc4cccc(S(N)(=O)=O)c4)n3)cc2nn1C`, the inhibition turned out to be 4.77%.

On to `OCCCNc1nccc(-c2c(-c3ccc(F)cc3)nn3cc(C(F)(F)F)ccc23)n1`, for which the inhibition was 2.38%.

For `COc1cccc(Nc2nccc(-c3cnn4ncccc34)n2)c1`, the inhibition came out at 4.34%.

Consider `O=C(O[C@H]1CN[C@H](C#Cc2cc3ncnc(Nc4ccc(OCc5cccc(F)c5)c(Cl)c4)c3s2)C1)N1CCOCC1`, for which the inhibition turned out to be 1.82%.

As for `NS(=O)(=O)c1ccc(N/N=C2\C(=O)Nc3ccc(C(=O)NCc4ccncc4)cc32)cc1`, the inhibition came to 11.3%.

Turning to `CS(=O)(=O)CCNCc1ccc(-c2ccc3ncnc(Nc4ccc(OCc5ccccc5)cc4)c3c2)o1`, the inhibition came out at 1.11%.

Turning to `CCOc1ccc2c(-c3ccnc(Nc4cc(OC)cc(C(F)(F)F)c4)n3)cnn2n1`, the inhibition amounted to 0.36%.

Turning to `Nc1nonc1-c1nc2cnccc2n1C1CC1`, the inhibition was 39.3% and 40.7%.

`CCN1CCC(C(=O)Nc2n[nH]c3nnc(-c4cccc(F)c4F)cc23)CC1`: the inhibition came to 0.55%.

On to `CS(=O)(=O)CCNCc1ccc(-c2ccc3ncnc(Nc4ccc(OCc5cccc(C(F)(F)F)c5)cc4)c3c2)o1`, for which the inhibition turned out to be 1.68%.

With `Nc1nccc(-c2c(-c3ccc(F)cc3)ncn2C2CCNCC2)n1`, the inhibition was 4.21% and 1.38%.
